Source: PubChem BioAssay
Most compounds without a hit are left out; they make up all but 6.1% or so of the library.
TGFb SMAD3 inh = inhibitors of TGF-b signaling | HepG2 CAGA-GFP TGF-b/SMAD3 reporter, GFP fluorescence, 18 h; TGF-beta stimulated, 500 pg/mL final | Potency, µM (series often up to 46.1 µM), usual class: inhibitors | 410,000 compounds, 1.2% hits; note: nearly all actives have a fitted effect of over 65% in size
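Per well, imaged GFP fluorescence of HEPG2 CAGA-GFP cells gives the signal; cells get compound, then TGF-beta (500 pg/mL final), 18 h at 37 degrees C; %Activity versus -TGF-beta and +DMSO controls.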
RORgamma inh = inhibitors of mouse ROR gamma transcriptional activity. Potency, µM (titrated, usually from 53.6 µM), most hits filed as inhibitors. 310,000 compounds, 5.4% hits. P51450. Drosophila S2 Gal4-RORgamma UAS-luciferase reporter, 20 h; note: nearly all actives have a fitted effect of over 60% in size
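ROR gamma transcriptional activity was tracked as Gal4-UAS luciferase output in stably transfected Drosophila Schneider cells, with compound added 1 hr before 700 uM copper sulfate induction and a 20 hr ambient-temperature incubation.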
S2 tox = cell viability loss in ATXN counter-screen; S2 cells (HEK-293 line with an ATXN2-luciferase reporter) viability, CellTiter-Fluor protease fluorescence, 24 h; Potency, µM (highest dose often 56.7 µM), hits mostly cytotoxic; 400,000 compounds, 0.49% hits; AID 651635; note: nearly all actives have a fitted effect of over 40% in size
Gal4-VP16 FLuc = Gal4-VP16 reporter inhibition counter-screen; Drosophila S2 Gal4-VP16 UAS-luciferase, luminescence, 20 h; Potency, µM (top dose mostly 53.6 µM), actives largely listed as inhibitors; 310,000 compounds, 3.5% hits;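 note: Gal4-VP16 expression switched on by copper sulfate through the metallothionein promoter; nearly all actives have a fitted effect of over 50% in size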
ATXN2 expr inh = ATXN2 expression inhibition. Potency, µM (series often up to 57 µM), usual class: inhibitors. HEK-293 ATXN2-luciferase reporter, luminescence, 24 h. 360,000 compounds, 0.72% hits; note: nearly all actives have a fitted effect of over 55% in size
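qHTS (up to 57 uM final) was run with 24 h compound exposure of reporter cells at 37 °C. Each well was multiplexed: SteadyGlo luminescence measured ATXN2-luciferase expression after a fluorogenic Gly-Phe-AFC viability readout (25 uM final).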
HepG2 viability = counter-screen for TGF-b inhibitors: cytotoxicity in HepG2 cells; HepG2 CAGA-GFP viability, ATP luminescence, 18 h; Potency, µM (titrated, usually from 46.1 µM), usual class: cytotoxic; 410,000 compounds, 0.76% hits; AID 588856
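CellTiter-Glo luminescence gave cytotoxicity after 18 hours at 37 degrees C. The cells were HepG2 CAGA-GFP in 1% FBS DMEM, stimulated with 500 pg/mL TGF-beta after compound addition. %Activity was normalised to no-cell wells (complete cell-killing) and DMSO (no toxicity), and curves were fitted and classified.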
Hits are given with their value; . = inactive; ? = inconclusive; / = no result given; [ ] = another dose, or the depositor's remark. Calls come from the whole dose curve; as a rule, active = well fitted curve in the direction sought with a large enough effect; inconclusive = small, poorly fitted or top-dose-only effect, or another doubt; inactive = no such curve, though single readings can be large; an effect the other way counts as inactive or inconclusive.

SMILES	TGFb SMAD3 inh	RORgamma inh	S2 tox	Gal4-VP16 FLuc	ATXN2 expr inh	HepG2 viability
Cc1cc(Cl)c(OCCCn2ccnc2)c(Br)c1	?	17.8µM	?	?	.	.
Fc1ccc(NC(=S)NN=C2CCCCCC2)cc1	?	4.5µM	.	18µM	.	.
Cc1cc(C)c2c(=O)n(CC(=O)NC3CCCC3)sc2n1	.	?	.	?	.	.
CCOc1ccc(NC(=S)NN2C(C)CCCC2C)cc1 (configuration not stated)	.	2.24µM	.	8.91µM	.	.
COC(=O)c1ccc(-c2noc(CN3CCCCC3c3nccn3C)n2)cc1 (configuration not stated)	.	13µM	.	.	.	.
Cc1csc2nc(COC(=O)c3cccc(NC(=O)c4cccc(Cl)c4)c3)cc(=O)n12	.	/	/	/	/	.
O=C(CCn1[nH]c(=O)c2ccccc2c1=O)OC1CCCCC1	.	?	.	22.4µM	.	.
